In PubChem BioAssay (NCI):
The panel holds about 83,000 compounds, 20% with a hit somewhere; the sample as a whole holds those more often.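 Compound tested at a single concentration for 48 hours in 96-well plates; a percent growth value below 10 was scored as active.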 Calls of active or inactive are those of the source.

Key:
Assay in all cases: NCI-60 one-dose screen, 48 h (100 = growth as untreated, 0 = no growth, -100 = all killed)
Conditions in all cases: 10 µM unless noted
SR leukemia = test system: SR leukemia
RPMI-8226 leukemia = test system: RPMI-8226 leukemia
OVCAR-8 ovarian = test system: OVCAR-8 ovarian
OVCAR-5 ovarian = test system: OVCAR-5 ovarian
OVCAR-4 ovarian = test system: OVCAR-4 ovarian
SK-OV-3 ovarian = test system: SK-OV-3 ovarian
IGROV1 ovarian = test system: IGROV1 ovarian
OVCAR-3 ovarian = test system: OVCAR-3 ovarian
HS 578T breast = test system: HS 578T breast
NCI/ADR-RES ovarian = test system: NCI/ADR-RES ovarian

Measured: growth

C=C1C(=O)O[C@H]2[C@H]1CC/C(COC(=O)CCCc1c[nH]c3ccccc13)=C\CC[C@@]1(C)O[C@@H]21
inactive: OVCAR-8 ovarian 66.3% | OVCAR-5 ovarian 94.7% | OVCAR-4 ovarian 65.8% | SK-OV-3 ovarian 98.2% | IGROV1 ovarian 45.8% | OVCAR-3 ovarian 28.3% | HS 578T breast 74% | NCI/ADR-RES ovarian 72.2%
active: SR leukemia 1.59% | RPMI-8226 leukemia -17.6%

COc1cc(C2CC(c3cccc(Nc4ccncc4)c3)=NN2c2cc(Cl)cc(Cl)c2)cc(OC)c1OC (stereo not given)
active: SR leukemia 0.528% | RPMI-8226 leukemia -13.7% | OVCAR-8 ovarian -8.55% | OVCAR-4 ovarian 6.43% | IGROV1 ovarian -2.86% | OVCAR-3 ovarian 3.71% | HS 578T breast 0.285%
inactive: OVCAR-5 ovarian 65.1% | SK-OV-3 ovarian 76.2% | NCI/ADR-RES ovarian 51.4%

COC(=O)CCCCCCCCC1(C)C=CC(C(C)O)=CC1 (stereo not given)
inactive: SR leukemia 89.8% | RPMI-8226 leukemia 103% | OVCAR-8 ovarian 105% | OVCAR-5 ovarian 120% | OVCAR-4 ovarian 110% | SK-OV-3 ovarian 110% | IGROV1 ovarian 99.7% | OVCAR-3 ovarian 111% | HS 578T breast 117% | NCI/ADR-RES ovarian 102%

CCCCCCCC(=O)Nc1nc2[nH]c(CN3CCN(Cc4cccc(I)c4)CC3)c(CN3CCN(Cc4cccc(I)c4)CC3)c2c(=O)[nH]1
active: SR leukemia -43.4% | RPMI-8226 leukemia -22.5% | OVCAR-8 ovarian -49.6% | OVCAR-5 ovarian -66.1% | OVCAR-4 ovarian -89.8% | SK-OV-3 ovarian -69.8% | IGROV1 ovarian -74% | OVCAR-3 ovarian -95.8% | HS 578T breast -40.9% | NCI/ADR-RES ovarian -51.1%

CN1C(=O)N(C)[C@H]2NC(NN)=N[C@H]21
inactive: SR leukemia 100% | RPMI-8226 leukemia 118% | OVCAR-8 ovarian 103% | OVCAR-5 ovarian 98.8% | OVCAR-4 ovarian 103% | SK-OV-3 ovarian 121% | IGROV1 ovarian 98.9% | OVCAR-3 ovarian 109% | HS 578T breast 95.2% | NCI/ADR-RES ovarian 105%

O=C(N=Nc1c(O)[nH]c2ccc(F)cc12)c1cc2ccccc2[nH]1
inactive: SR leukemia 95.1% | RPMI-8226 leukemia 92% | OVCAR-8 ovarian 97.2% | OVCAR-5 ovarian 103% | OVCAR-4 ovarian 99.9% | SK-OV-3 ovarian 110% | IGROV1 ovarian 79.3% | OVCAR-3 ovarian 101% | HS 578T breast 101% | NCI/ADR-RES ovarian 100%

O=C(O)c1ccc[n+](CC(=O)N2CCN(c3cc4c(cc3F)c(=O)c(C(=O)O)cn4C3CC3)CC2)c1
inactive: SR leukemia 17.2% | RPMI-8226 leukemia 75.4% | OVCAR-8 ovarian 79.7% | OVCAR-5 ovarian 107% | OVCAR-4 ovarian 60.4% | SK-OV-3 ovarian 109% | IGROV1 ovarian 95.8% | OVCAR-3 ovarian 55.6% | HS 578T breast 87.9% | NCI/ADR-RES ovarian 94.7%

CCCCCCCCCCCCCCCC(=O)OC[C@@]1(O)C[C@@]23CC[C@@H]4C(C)(C)CCC[C@@]4(C)[C@@H]2CC[C@H]1C3
inactive: SR leukemia 22.9% | RPMI-8226 leukemia 81.9% | OVCAR-8 ovarian 92.3% | OVCAR-5 ovarian 108% | OVCAR-4 ovarian 97.7% | SK-OV-3 ovarian 113% | IGROV1 ovarian 107% | OVCAR-3 ovarian 103% | HS 578T breast 98.9% | NCI/ADR-RES ovarian 102%

Fc1ccc(C2CC(c3cccc(Nc4ccncc4)c3)=NN2c2cc(Cl)cc(Cl)c2)cc1 (stereo not given)
active: SR leukemia 2.89% | OVCAR-8 ovarian -18.3%
inactive: RPMI-8226 leukemia 20.9% | OVCAR-5 ovarian 87.5% | OVCAR-4 ovarian 15.8% | SK-OV-3 ovarian 83.3% | IGROV1 ovarian 25.1% | OVCAR-3 ovarian 62.1% | HS 578T breast 57.8% | NCI/ADR-RES ovarian 64.3%

CCc1nc(C)cn1C(=O)OCc1nc2nc(Cl)nc(N3CCOCC3)c2[nH]1
active: SR leukemia -16.1% | RPMI-8226 leukemia -33.1% | OVCAR-8 ovarian -13.7% | OVCAR-5 ovarian -48.9% | OVCAR-4 ovarian -33.9% | IGROV1 ovarian -48.1% | OVCAR-3 ovarian -80.9% | HS 578T breast -6.6% | NCI/ADR-RES ovarian 2.83%
inactive: SK-OV-3 ovarian 70%

CC(=O)c1cccc(NS(=O)(=O)c2cccc(C(=O)Nc3ccc(Br)cc3)c2)c1
inactive: SR leukemia 60.6% [25 µM] | RPMI-8226 leukemia 30.4% [25 µM] | OVCAR-8 ovarian 57.1% [25 µM] | OVCAR-5 ovarian 77.9% [25 µM] | OVCAR-4 ovarian 47.6% [25 µM] | SK-OV-3 ovarian 58.1% [25 µM] | IGROV1 ovarian 62.4% [25 µM] | OVCAR-3 ovarian 66.1% [25 µM] | HS 578T breast 80.6% [25 µM] | NCI/ADR-RES ovarian 34.7% [25 µM]

COc1ccc(C(=O)/C=C/c2c(OC)cc(OC)cc2OC)c(OC)c1
inactive: SR leukemia 23.1% | RPMI-8226 leukemia 13% | OVCAR-8 ovarian 25.9% | OVCAR-5 ovarian 31.5% | OVCAR-4 ovarian 79.1% | SK-OV-3 ovarian 10.9% | IGROV1 ovarian 40.3% | HS 578T breast 54.1%
active: OVCAR-3 ovarian -33.3% | NCI/ADR-RES ovarian -21.9%

CN1CCN(CCCOc2ccc3ncnc(Nc4ccc(Oc5cccc(C(F)(F)F)c5)c(Cl)c4)c3c2)CC1
active: SR leukemia 4.03% | RPMI-8226 leukemia -21.6% | OVCAR-5 ovarian 5.84% | OVCAR-4 ovarian 2.72% | IGROV1 ovarian -53.7%
inactive: OVCAR-8 ovarian 24.6% | SK-OV-3 ovarian 21.4% | OVCAR-3 ovarian 30.2% | HS 578T breast 26.8% | NCI/ADR-RES ovarian 34.8%

O=C(Nc1nc2ccc(S(=O)(=O)Nc3ccc(C4(C(F)(F)F)CC4)cc3)cc2[nH]1)c1cnccn1
inactive: SR leukemia 20% | RPMI-8226 leukemia 30.3% | OVCAR-8 ovarian 55.4% | OVCAR-5 ovarian 56.8% | OVCAR-4 ovarian 46.1% | SK-OV-3 ovarian 58% | IGROV1 ovarian 40.3% | HS 578T breast 17.6% | NCI/ADR-RES ovarian 21%
active: OVCAR-3 ovarian -18.6%

CC(=O)[C@@H]1CC[C@]2(C(=O)n3ccnc3)CC[C@]3(C)[C@H](CC[C@@H]4[C@@]5(C)Cc6c([nH]c7ccccc67)C(C)(C)[C@@H]5CC[C@]43C)[C@@H]12
inactive: SR leukemia 77.7% | RPMI-8226 leukemia 72.7% | OVCAR-8 ovarian 90.7% | OVCAR-5 ovarian 105% | OVCAR-4 ovarian 85.2% | SK-OV-3 ovarian 98.3% | IGROV1 ovarian 42.6% | OVCAR-3 ovarian 79.5% | HS 578T breast 87.1% | NCI/ADR-RES ovarian 90%

CCN(CC)CCSCCCNc1c(C)cnc2cc(Cl)ccc12
inactive: SR leukemia 30.9% | RPMI-8226 leukemia 83% | OVCAR-8 ovarian 93.2% | OVCAR-5 ovarian 98.4% | OVCAR-4 ovarian 86% | SK-OV-3 ovarian 108% | IGROV1 ovarian 85.4% | OVCAR-3 ovarian 82.5% | HS 578T breast 102% | NCI/ADR-RES ovarian 82.5%

O=C(/C=C\c1ccc(OCCCCCC[P+](c2ccccc2)(c2ccccc2)c2ccccc2)cc1)c1ccc2c(c1)OCCO2
inactive: OVCAR-5 ovarian 13.9% | NCI/ADR-RES ovarian 78.1%
active: SR leukemia -18.9% | RPMI-8226 leukemia -41.7% | OVCAR-8 ovarian 1.04% | OVCAR-4 ovarian -3.06% | SK-OV-3 ovarian -23.8% | IGROV1 ovarian 5.29% | OVCAR-3 ovarian -27% | HS 578T breast 7.53%

COc1ccc(C(=O)c2cc3c(N)c(C(=O)Nc4ccc(Cl)cc4)sc3nc2C)cc1
inactive: SR leukemia 36.4% | RPMI-8226 leukemia 74.6% | OVCAR-8 ovarian 50.2% | OVCAR-5 ovarian 86.7% | OVCAR-4 ovarian 21.5% | SK-OV-3 ovarian 73.5% | IGROV1 ovarian 90.6% | OVCAR-3 ovarian 73.3% | HS 578T breast 60.3% | NCI/ADR-RES ovarian 75.3%

COc1ccccc1/C=C1\Oc2cc(OCCCN3CCCC3)ccc2C1=O
inactive: SR leukemia 46.9% | RPMI-8226 leukemia 107% | OVCAR-8 ovarian 93.7% | OVCAR-5 ovarian 84.2% | OVCAR-4 ovarian 89% | SK-OV-3 ovarian 108% | IGROV1 ovarian 92.3% | OVCAR-3 ovarian 94.8% | HS 578T breast 83.7% | NCI/ADR-RES ovarian 84.6%

CCn1cc(C2NC(=O)c3ccccc3N2)c2cccc(C)c21 (stereo not given)
active: SR leukemia -18.2% | RPMI-8226 leukemia 6.81% | OVCAR-8 ovarian 7.03% | OVCAR-3 ovarian -44.9% | HS 578T breast 7.22% | NCI/ADR-RES ovarian 8.25%
inactive: OVCAR-5 ovarian 19.6% | OVCAR-4 ovarian 25.7% | SK-OV-3 ovarian 32.9% | IGROV1 ovarian 14.4%

CCC(=O)c1ccc(O)c(OC)c1
inactive: SR leukemia 108% | RPMI-8226 leukemia 93.7% | OVCAR-8 ovarian 99.4% | OVCAR-5 ovarian 107% | OVCAR-4 ovarian 107% | SK-OV-3 ovarian 122% | IGROV1 ovarian 102% | OVCAR-3 ovarian 110% | HS 578T breast 95.7% | NCI/ADR-RES ovarian 104%

c1ccc(C2CC(c3cccc(Nc4ccncc4)c3)=NN2c2ccccc2)cc1 (stereo not given)
active: SR leukemia 5.55%
inactive: RPMI-8226 leukemia 16.2% | OVCAR-8 ovarian 68.5% | OVCAR-5 ovarian 81.6% | OVCAR-4 ovarian 67.5% | SK-OV-3 ovarian 84.1% | IGROV1 ovarian 62.6% | OVCAR-3 ovarian 78.3% | HS 578T breast 82.5% | NCI/ADR-RES ovarian 74.2%
